Reference: PubChem BioAssay (NCATS)
Inconclusive results are not listed. The source made the active and inactive calls. The call rests on the fitted dose curve; in most records, active means well fitted inhibition curve with a large enough effect; inconclusive means small, poorly fitted or top-dose-only effect; inactive means flat fitted curve, though single readings scatter.

Assays:
Assay in all cases: qHTS profiling for inhibitors of Plasmodium falciparum proliferation (AID 504749); further: nearly all actives have a fitted effect of over 60% in size
3D7 = settings: P. falciparum in erythrocytes, SYBR Green DNA, 72 h; series mostly up to 28.7 µM
Procedure, shortened: (§1)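 In a 72 h erythrocytic culture (37 C, humidified, 5% CO2) at 2.5% hematocrit and 0.3% starting parasitemia, compounds were tested; SYBR Green I in detergent lysis buffer stained parasite DNA overnight.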

C2A = settings: P. falciparum in erythrocytes, SYBR Green DNA, 72 h; series mostly up to 28.7 µM
Procedure, shortened: as §1

CP185 = settings: P. falciparum in erythrocytes, SYBR Green DNA, 72 h; series mostly up to 28.7 µM
Procedure, shortened: as §1

CP201 = settings: P. falciparum in erythrocytes, SYBR Green DNA, 72 h; series mostly up to 28.7 µM
Procedure, shortened: as §1

CP237 = settings: P. falciparum in erythrocytes, SYBR Green DNA, 72 h; series mostly up to 28.7 µM
Procedure, shortened: as §1

CP238 = settings: P. falciparum in erythrocytes, SYBR Green DNA, 72 h; series mostly up to 28.7 µM
Procedure, shortened: as §1

CP262 = settings: P. falciparum in erythrocytes, SYBR Green DNA, 72 h; series mostly up to 28.7 µM
Procedure, shortened: as §1

CP265 = settings: P. falciparum in erythrocytes, SYBR Green DNA, 72 h; series mostly up to 12.8 µM
Procedure, shortened: as §1

CP266 = settings: P. falciparum in erythrocytes, SYBR Green DNA, 72 h; series mostly up to 12.8 µM
Procedure, shortened: as §1

CP268 = settings: P. falciparum in erythrocytes, SYBR Green DNA, 72 h; series mostly up to 28.7 µM
Procedure, shortened: as §1

CP269 = settings: P. falciparum in erythrocytes, SYBR Green DNA, 72 h; series mostly up to 28.7 µM
Procedure, shortened: as §1

CP286 = settings: P. falciparum in erythrocytes, SYBR Green DNA, 72 h; series mostly up to 28.7 µM
Procedure, shortened: as §1

CP305 = settings: P. falciparum in erythrocytes, SYBR Green DNA, 72 h; series mostly up to 28.7 µM
Procedure, shortened: as §1

CP325 = settings: P. falciparum in erythrocytes, SYBR Green DNA, 72 h; series mostly up to 28.7 µM
Procedure, shortened: as §1

CP329 = settings: P. falciparum in erythrocytes, SYBR Green DNA, 72 h; series mostly up to 28.7 µM
Procedure, shortened: as §1

DIV30 = settings: P. falciparum in erythrocytes, SYBR Green DNA, 72 h; series mostly up to 28.7 µM
Procedure, shortened: as §1

ECU = settings: P. falciparum in erythrocytes, SYBR Green DNA, 72 h; series mostly up to 28.7 µM
Procedure, shortened: as §1

PAD = settings: P. falciparum in erythrocytes, SYBR Green DNA, 72 h; series mostly up to 28.7 µM
Procedure, shortened: as §1

SC27B = settings: P. falciparum in erythrocytes, SYBR Green DNA, 72 h; series mostly up to 28.7 µM
Procedure, shortened: as §1

TAB109 = settings: P. falciparum in erythrocytes, SYBR Green DNA, 72 h; series mostly up to 12.8 µM
Procedure, shortened: as §1

Measured: Potency

C[C@]12CC[C@H]3[C@@H](CCC4=CC(=O)CC[C@@]43C)[C@@H]1CC[C@@H]2O
inactive: all assays above

C[C@@]12CCC(=O)C=C1C=C[C@H]1[C@H]3CC[C@](O)(CCC(=O)O)[C@]3(C)CC[C@@H]12
inactive: all assays above

CN(C)[C@@H]1C(=O)C(C(N)=O)=C(O)[C@]2(O)C(=O)C3=C(O)c4c(O)ccc(Cl)c4[C@](C)(O)[C@H]3C[C@@H]12
inactive: all assays above
